Screening data: PubChem, National Center for Advancing Translational Sciences (NCATS)
Sampled rows, rich in hits. Any-hit rate of the full collection: about 6.3%.
RORg inh – ROR gamma (mouse) transcription inhibition; P51450; Potency, µM (series often up to 53.6 µM), most hits filed as inhibitors; AID 2551; Drosophila S2 Gal4-RORgamma UAS-luciferase reporter, 20 h; 5.4% of 310,000 active; further: nearly all actives have a fitted effect of over 60% in size
Target sequence (P51450 whole entry, looked up, the tested form may be a part): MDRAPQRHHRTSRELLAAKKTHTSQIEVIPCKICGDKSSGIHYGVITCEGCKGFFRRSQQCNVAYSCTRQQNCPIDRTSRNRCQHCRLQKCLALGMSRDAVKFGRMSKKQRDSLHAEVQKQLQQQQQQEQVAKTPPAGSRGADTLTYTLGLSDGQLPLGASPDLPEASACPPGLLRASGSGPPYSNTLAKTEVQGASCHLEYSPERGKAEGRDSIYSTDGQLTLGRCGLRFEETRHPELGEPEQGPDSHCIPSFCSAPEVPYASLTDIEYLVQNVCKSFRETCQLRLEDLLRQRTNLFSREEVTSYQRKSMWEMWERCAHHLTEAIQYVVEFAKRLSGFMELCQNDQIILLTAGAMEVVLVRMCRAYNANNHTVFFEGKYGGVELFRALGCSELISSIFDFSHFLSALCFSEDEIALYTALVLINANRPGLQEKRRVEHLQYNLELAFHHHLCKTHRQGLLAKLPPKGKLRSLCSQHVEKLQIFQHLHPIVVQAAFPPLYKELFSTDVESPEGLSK
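ROR gamma transcriptional activity was tracked as Gal4-UAS luciferase output in stably transfected Drosophila Schneider cells, with compound added 1 hr before 700 uM copper sulfate induction and a 20 hr ambient-temperature incubation.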
S2 tox – reduces viability in counter-screen for ATXN expression inhibitors; 0.49% of 400,000 active; Potency, µM (highest dose often 56.7 µM), usual class: cytotoxic; AID 651635; S2 cells (HEK-293 line with an ATXN2-luciferase reporter) viability, CellTiter-Fluor protease fluorescence, 24 h; further: nearly all actives have a fitted effect of over 40% in size
Gal4-VP16 FLuc – inhibits Gal4-VP16 luciferase reporter, ROR gamma counter-screen | Drosophila S2 Gal4-VP16 UAS-luciferase, luminescence, 20 h | Potency, µM (highest dose often 53.6 µM), actives largely listed as inhibitors | 3.5% of 310,000 active;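 further: Gal4-VP16 expression switched on by copper sulfate through the metallothionein promoter; nearly all actives have a fitted effect of over 50% in size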
ATXN2 expr inh – inhibitors of ATXN2 expression; HEK-293 ATXN2-luciferase reporter, luminescence, 24 h; Potency, µM (titrated, usually from 57 µM), actives largely listed as inhibitors; 0.72% of 360,000 active; AID 1745845; further: nearly all actives have a fitted effect of over 55% in size
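ATXN2-luciferase reporter cells (luciferase flanked by upstream and downstream ATXN2 gene portions) were treated 24 h at 37 °C with compounds at up to 57 uM. SteadyGlo luminescence gave expression; GF-AFC fluorescence gave viability.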
HepG2 tox – kills HepG2 cells in TGF-b inhibitor counter-screen. HepG2 CAGA-GFP viability, ATP luminescence, 18 h. Potency, µM (highest dose often 46.1 µM), usual class: cytotoxic. 0.76% of 410,000 active. AID 588856
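CellTiter-Glo luminescence gave cytotoxicity after 18 hours at 37 degrees C. The cells were HepG2 CAGA-GFP in 1% FBS DMEM, stimulated with 500 pg/mL TGF-beta after compound addition. %Activity was normalised to no-cell wells (complete cell-killing) and DMSO (no toxicity), and curves were fitted and classified.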
TGFb SMAD3 inh – TGF-b pathway inhibition. HepG2 CAGA-GFP TGF-b/SMAD3 reporter, GFP fluorescence, 18 h; TGF-beta stimulated, 500 pg/mL final. Potency, µM (highest dose often 46.1 µM), hits mostly inhibitors. 1.2% of 410,000 active. AID 588855; further: nearly all actives have a fitted effect of over 65% in size
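HEPG2 CAGA-GFP, 1000 cells/well; 2 h settle, 37 C; cpd via pin tool; TGF-b 500 pg/mL final; 18 h, 37 C; GFP imaging ex488/em500-530; %Activity normalised to -TGF-b and +DMSO controls; CRC fit, curve class.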
Of the large screens only hits and unclear results are named; the others gave an inactive call. The call rests on the fitted dose curve; in most records, active means well fitted curve in the direction sought with a large enough effect; inconclusive means small, poorly fitted or top-dose-only effect, or another doubt; inactive means no such curve, though single readings can be large; an effect the other way counts as inactive or inconclusive.

CC(C)Cc1ccc(S(=O)(=O)N2CCN(Cc3noc(CCC(=O)N4CCCCC4)n3)CC2)cc1	TGFb SMAD3 inh 11µM (no result: RORg inh, S2 tox, Gal4-VP16 FLuc, ATXN2 expr inh)
Cc1ccc(C(=O)Nc2cc(C)c(OCC(=O)N3CCOCC3)c(C)c2)cc1	RORg inh 14µM, Gal4-VP16 FLuc 10µM
Nc1cccc2nc3ccccc3cc12	RORg inh 14µM, Gal4-VP16 FLuc inconclusive, ATXN2 expr inh 7.9µM, TGFb SMAD3 inh inconclusive (no result: S2 tox)
CC(=O)N(O)c1ccc(/C=C2\C=Cc3ccccc32)cc1	none (no result: RORg inh, S2 tox, Gal4-VP16 FLuc, ATXN2 expr inh)
Cc1nc2scc(C)n2c(=O)c1S(=O)(=O)Nc1ccc(N2CCOCC2)c(Cl)c1	Gal4-VP16 FLuc 11µM
CC(C)(C)n1cnc2cc(NCc3cccs3)ccc21	RORg inh 11µM
CC(O)COCC1OC2OC3C(COCC(C)O)OC(OC4C(COCC(C)O)OC(OC5C(COCC(C)O)OC(OC6C(COCC(C)O)OC(OC7C(COCC(C)O)OC(OC8C(COCC(C)O)OC(OC1C(OCC(C)O)C2OCC(C)O)C(OCC(C)O)C8OCC(C)O)C(OCC(C)O)C7OCC(C)O)C(OCC(C)O)C6OCC(C)O)C(OCC(C)O)C5OCC(C)O)C(OCC(C)O)C4OCC(C)O)C(OCC(C)O)C3OCC(C)O (stereo not drawn)	none (no result: RORg inh, S2 tox, Gal4-VP16 FLuc, ATXN2 expr inh)
CC(C)(C)c1cn(-c2ccccc2)c(=S)[nH]1	RORg inh 7.08µM, Gal4-VP16 FLuc 7.94µM
O=C1c2ccccc2NC(c2ccc([N+](=O)[O-])cc2)N1O (stereo not drawn)	RORg inh 11µM, S2 tox inconclusive, ATXN2 expr inh inconclusive
CC(=O)Nc1cccc(C2=CC(c3ccco3)n3ncnc3N2)c1 (stereo not drawn)	RORg inh 6.3µM (no result: S2 tox, ATXN2 expr inh, HepG2 tox, TGFb SMAD3 inh)
Clc1cccc(-n2ncc3c(NCCCN4CCOCC4)ncnc32)c1	none (no result: RORg inh, Gal4-VP16 FLuc)
CC(=O)NC(C)c1ccc(Oc2ccc(OC(C)C)cc2)cc1 (stereo not drawn)	none (no result: RORg inh, S2 tox, Gal4-VP16 FLuc, HepG2 tox, TGFb SMAD3 inh)
c1ccc(-c2cn3c4c(sc3n2)CCCC4)cc1	RORg inh 3.55µM, Gal4-VP16 FLuc 6.31µM
Cc1cccc2nc(-c3cccnc3)c(Nc3ccc(C(C)C)cc3)n12	S2 tox 13µM, ATXN2 expr inh 16µM, TGFb SMAD3 inh inconclusive (no result: RORg inh, Gal4-VP16 FLuc)
COc1cc(=O)n2c(c1C(=O)NC(C)c1ccco1)CCN(C(=O)c1ccc(F)cc1Cl)CC2 (stereo not drawn)	none (no result: RORg inh, Gal4-VP16 FLuc, ATXN2 expr inh, HepG2 tox, TGFb SMAD3 inh)
COc1cc(NC(=O)c2cccc(C)c2)ccc1NC(=O)c1cc2ccccc2o1	RORg inh inconclusive, Gal4-VP16 FLuc 12.6µM (no result: ATXN2 expr inh)
N/C(=N\S(=O)(=O)c1cc(C(F)(F)F)cc(C(F)(F)F)c1)c1ccc(Cl)cc1	RORg inh inconclusive, S2 tox inconclusive, Gal4-VP16 FLuc inconclusive, ATXN2 expr inh inconclusive, TGFb SMAD3 inh 10µM
CCOC(=O)c1ccc(-c2ccc(/C=C(\C#N)C(=O)Nc3cccc(C)c3)o2)cc1	none (no result: RORg inh, Gal4-VP16 FLuc)
O=C(NCc1ccccc1F)C(=O)NCC(c1ccc2c(c1)OCO2)N1CCOCC1 (stereo not drawn)	none (no result: RORg inh, Gal4-VP16 FLuc)
Cc1cc(OCCCN2CCC(C(O)(c3ccccc3)c3ccccc3)CC2)ccc1Br	S2 tox 22µM, ATXN2 expr inh 32µM (no result: RORg inh, Gal4-VP16 FLuc, HepG2 tox, TGFb SMAD3 inh)
CCCc1sc(N/N=C/c2ccccn2)nc1-c1ccc(F)cc1	RORg inh 0.28µM, S2 tox 16µM, Gal4-VP16 FLuc 0.32µM, ATXN2 expr inh 4µM, TGFb SMAD3 inh 11µM
COc1ccc(C(=O)NNC(=S)NC(=O)c2cccs2)cc1	RORg inh inconclusive, S2 tox inconclusive, ATXN2 expr inh inconclusive
C=CCn1c(SCC(C)=O)nc2scc(-c3ccc(C)o3)c2c1=O	none
OC(CNCc1ccco1)COc1ccccc1 (stereo not drawn)	none
Cc1noc(C)c1-c1ccc(C(=O)Nc2ccc(C(C)C)cc2)c2occc12	S2 tox inconclusive (no result: RORg inh, Gal4-VP16 FLuc)
CC(C)CC(=O)NNC(=S)Nc1ccc(S(N)(=O)=O)cc1	RORg inh 18µM
